Test results as given in PubChem BioAssay AID1863 (Southern Research Specialized Biocontainment Screening …, 2009).
The campaign covered roughly 300,000 compounds. About 480 (0.16%) were called active. The list is a sample of the results. Results with a measured potency or affinity are listed apart. Values without a mark were called inactive.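 How the source made its calls: active means inhibition over 29.93%, a cutoff 3 SD above the screen mean, later confirmed by dose response; inconclusive means inhibition over 29.93% but no dose response follow-up; inactive means inhibition at most 29.93% or unconfirmed.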

Experiment: PhoP-dependent GFP reporter repression – Salmonella Typhimurium, primary screen (AID 1863);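 further: 0% = low Mg2+ inducing control and 100% = high Mg2+ repressing control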
Details: S. Typhimurium PhoP-regulated promoter GFP reporter, 4 h; at 50 µM; hits give high values

Row | SMILES | inhibition
1 | CN(C)CCCN(C(=O)CCc1ccccc1)c1nc2ccc(Br)cc2s1 | 10.9%
2 | Cc1ccc2nc(N(CCCN(C)C)C(=O)CCc3ccccc3)sc2c1 | -4.17%
3 | C=CCN1CCN(C(=O)c2oc3ccccc3c2C)CC1 | -3.66%
4 | Cc1ccc(NC2CCCN(C(=O)c3cn(C)c4ccccc34)C2)cc1C (stereo unspecified) | 0.88%
5 | CC(=O)NC(c1ccc2ccccc2c1)c1ccc2cccnc2c1O (stereo unspecified) | 56.5%
6 | Cc1ccc(C(NC(=O)C(C)C)c2cc([N+](=O)[O-])c3cccnc3c2O)cc1 (stereo unspecified) | 9.47%
7 | COc1cccc(C(NC(C)=O)c2ccc3cccnc3c2O)c1 (stereo unspecified) | 9.73%
8 | CCCC(=O)NC(c1cccs1)c1cc(Cl)c2cccnc2c1O (stereo unspecified) | -5.84%
9 | CC(C)C(=O)NC(c1cccs1)c1cc([N+](=O)[O-])c2cccnc2c1O (stereo unspecified) | 2.63%
10 | CC(=O)NC(c1ccccc1)c1cc([N+](=O)[O-])c2cccnc2c1O (stereo unspecified) | 4.87%
11 | CCCCC(=O)NC(c1cccs1)c1cc(Cl)c2cccnc2c1O (stereo unspecified) | -0.21%
12 | CC(C)C(=O)NC(c1ccccc1)c1cc([N+](=O)[O-])c2cccnc2c1O (stereo unspecified) | -2.27%
13 | COc1cccc2cc(CC(=O)c3cc(C)ccc3C)c(=O)oc12 | -3.13%
14 | CCOc1ccc(NC(=O)CN(C)C(=O)c2ccc3nc(CC)c(CC)nc3c2)cc1OCC | -9.1%
15 | CC(C)C[C@H](NC(=O)c1nc[nH]c1C(=O)NCCCCCNC(=O)OC(C)(C)C)C(=O)OCc1ccccc1 | -4.74%
16 | Cc1ccc(S(=O)(=O)N2CCN(C(=O)CC(C)C)CC2)cc1 | 3.71%
17 | Cc1ccc(NC(=O)Nc2ccon2)cc1Cl | 0.2%
18 | Clc1ccccc1CONc1ncnc2nonc12 | -2.15%
19 | CCC(C)(C)NC(=O)Cc1ccc(OC)c(OC)c1 | -10.6%
20 | O=Cc1c(F)cccc1N1CCCC1 | 8.32%
21 | Cc1cccc(NC(=O)CC2(CC(=O)O)CCCC2)c1 | -1.98%
22 | Cc1ccc(C2N(c3ccc(Cl)cc3)C(=O)N3CCCN23)cc1 (stereo unspecified) | -0.36%
23 | O=[N+]([O-])c1cc2cccnc2c2ncccc12 | -10.2%
24 | CCOC(=O)COc1cc([N+](=O)[O-])cc2cccnc12 | 1.41%
25 | CN(C)[C@@H]1C(=O)C(C(=O)NCN2CCCC2)=C(O)[C@@]2(O)C(=O)C3=C(O)c4c(O)cccc4[C@@](C)(O)C3CC12 (stereo partly specified) | 1.32%
26 | O=C1C(Oc2ccc(Cl)cc2)C(c2ccc3c(c2)OCO3)N1CC1CCCO1 (stereo unspecified) | -1.66%
